These results are taken from the supplement of paper PMC12808144.

Values without a mark were called inactive.

One test concerns Mel-DCC-11. Nature of the test: cell viability relative to DMSO control (fraction of DMSO control); higher = less cytotoxic, active = 0.5 or less. The following applies: 1 µM; 120 h. In a few lines: (§1)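 Three cell types were screened against 315 approved anti-cancer drugs from TargetMol, acoustically pre-spotted in 384-well plates at 1 µM in duplicate over 120 h: NHEM-hTERT immortalized melanocytes (2500/well), patient-derived Mel-DCC-11 and its resistant subline Mel-DCC-11-R (both 1500/well), all in 40 µl per well. The subline was tested alone and with 8 µM of its selecting drug. Viability, measured by luminescence, was normalised to vehicle controls and averaged across duplicates, with ATPlite 1step as the readout.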

A further test has as its system NHEM-hTERT. Described as above. The following applies: 1 µM; 120 h. In a few lines: as §1
The next test deals with Mel-DCC-11-R. The test is described as follows: cell viability relative to DMSO control (fraction of DMSO control); higher = less cytotoxic, active = 0.8 or less. The settings on record: 1 µM, 120 h. In a few lines: as §1

For `CC(C)C[C@H](NC(=O)CNC(=O)c1cc(Cl)ccc1Cl)B(O)O` [Ixazomib], the cell viability was 0.0361 (active) in the test with Mel-DCC-11, 0.0856 (active) in the test on NHEM-hTERT, 0.13 (active) in the test on Mel-DCC-11-R (vemurafenib co-treatment 0 µM) and 0.0834 (active) with Mel-DCC-11-R (vemurafenib co-treatment 8 µM).

Consider `CN(C)CCOc1ccc(/C(=C(/CCCl)c2ccccc2)c2ccccc2)cc1` [Toremifene], for which the cell viability in the test with Mel-DCC-11 is 1.1; in the test with NHEM-hTERT, 0.904; in the test on Mel-DCC-11-R (vemurafenib co-treatment 0 µM), 0.887; in the test on Mel-DCC-11-R (vemurafenib co-treatment 8 µM) it was 1.26.

As for `CN(C)C/C=C/C(=O)Nc1cc2c(Nc3ccc(F)c(Cl)c3)ncnc2cc1O[C@H]1CCOC1.O=C(O)/C=C\C(=O)O.O=C(O)/C=C\C(=O)O` [Afatinib Dimaleate], the cell viability in the test with Mel-DCC-11 was 0.711; with NHEM-hTERT it was 1.13; in the test on Mel-DCC-11-R (vemurafenib co-treatment 0 µM), 1.03; in the test with Mel-DCC-11-R (vemurafenib co-treatment 8 µM), 0.766 (active).

`CNC(=O)c1c(C)oc2cc(Oc3ncnc4cc(OC)c(OC)cc34)ccc12` [Fruquintinib]: the cell viability in the test with Mel-DCC-11 was 1.34; in the test on NHEM-hTERT, 0.982.

Take `O=[N+]([O-])c1cncn1CCN1CCOCC1` [Nimorazole]: the cell viability with Mel-DCC-11 was 1.13; in the test on NHEM-hTERT it was 1.14; in the test with Mel-DCC-11-R (vemurafenib co-treatment 0 µM), 1.02; in the test with Mel-DCC-11-R (vemurafenib co-treatment 8 µM), 1.08.

Consider `CCCc1cc(C)[nH]c(=O)c1CNC(=O)c1cc(-c2ccnc(N3CCN(C)CC3)c2)cc2c1cnn2C(C)C`, for which the cell viability was 1.45 in the test with Mel-DCC-11, 1.01 in the test with NHEM-hTERT, 0.999 in the test with Mel-DCC-11-R (vemurafenib co-treatment 0 µM) and 0.88 with Mel-DCC-11-R (vemurafenib co-treatment 8 µM).

For `CN(C)CCOc1ccc(/C(=C(/CCCl)c2ccccc2)c2ccccc2)cc1.O=C(O)CC(O)(CC(=O)O)C(=O)O` [Toremifene citrate], the cell viability is 1.61 in the test on Mel-DCC-11, 0.992 in the test with NHEM-hTERT, 0.981 in the test on Mel-DCC-11-R (vemurafenib co-treatment 0 µM) and 1.19 in the test with Mel-DCC-11-R (vemurafenib co-treatment 8 µM).

`COC(=O)Nc1nc2ccc(C(=O)c3cccs3)cc2[nH]1` [Nocodazole]: the cell viability is 0.998 with Mel-DCC-11, 0.63 in the test with NHEM-hTERT, 0.823 in the test with Mel-DCC-11-R (vemurafenib co-treatment 0 µM) and 0.518 (active) with Mel-DCC-11-R (vemurafenib co-treatment 8 µM).

Turning to `CC1(C)NC(=O)N(c2ccc([N+](=O)[O-])c(C(F)(F)F)c2)C1=O` [Nilutamide], the cell viability in the test with Mel-DCC-11 was 1.09; in the test on NHEM-hTERT it was 1.19; with Mel-DCC-11-R (vemurafenib co-treatment 0 µM) it was 1.03; in the test on Mel-DCC-11-R (vemurafenib co-treatment 8 µM), 0.997.

Consider `CO[C@H]1C[C@@H]2CC[C@@H](C)[C@@](O)(O2)C(=O)C(=O)N2CCCC[C@H]2C(=O)O[C@H]([C@H](C)C[C@@H]2CC[C@@H](OCCO)[C@H](OC)C2)CC(=O)[C@H](C)/C=C(\C)[C@@H](O)[C@@H](OC)C(=O)[C@H](C)C[C@H](C)/C=C/C=C/C=C/1C` [Everolimus], for which the cell viability in the test on Mel-DCC-11 is 1.35; in the test with NHEM-hTERT it was 0.964; in the test on Mel-DCC-11-R (vemurafenib co-treatment 0 µM), 1.57; with Mel-DCC-11-R (vemurafenib co-treatment 8 µM) it was 0.834.

Turning to `COc1cc(NS(C)(=O)=O)ccc1Nc1c2ccccc2nc2ccccc12` [Amsacrine], the cell viability with Mel-DCC-11 was 1.1; in the test with NHEM-hTERT, 0.72; with Mel-DCC-11-R (vemurafenib co-treatment 0 µM), 1.06; with Mel-DCC-11-R (vemurafenib co-treatment 8 µM), 0.539 (active).

For the compound `Cc1coc2c1C(=O)C(=O)c1c-2ccc2c(C)cccc12` [Tanshinone I], the cell viability with Mel-DCC-11 is 0.753; in the test with NHEM-hTERT it was 0.983; with Mel-DCC-11-R (vemurafenib co-treatment 0 µM) it was 1.03; in the test with Mel-DCC-11-R (vemurafenib co-treatment 8 µM), 0.825.

With `CCCCCCCCCCCCCCCC(=O)OC/C=C(C)/C=C/C=C(C)/C=C/C1=C(C)CCCC1(C)C` [Retinol palmitate], the cell viability in the test on Mel-DCC-11 is 0.752; with NHEM-hTERT, 0.993; in the test on Mel-DCC-11-R (vemurafenib co-treatment 0 µM), 1.02; with Mel-DCC-11-R (vemurafenib co-treatment 8 µM), 0.978.

Turning to `O=C(c1ccc(F)c(F)c1Nc1ccc(I)cc1F)N1CC(O)([C@@H]2CCCCN2)C1` [Cobimetinib], the cell viability with Mel-DCC-11 is 0.0964 (active); with NHEM-hTERT, 0.715; with Mel-DCC-11-R (vemurafenib co-treatment 0 µM), 0.309 (active); with Mel-DCC-11-R (vemurafenib co-treatment 8 µM), 0.302 (active).

In the case of `Cc1nc(Nc2ncc(C(=O)Nc3c(C)cccc3Cl)s2)cc(N2CCN(CCO)CC2)n1` [Dasatinib], the cell viability in the test with Mel-DCC-11 was 1.25; in the test on NHEM-hTERT, 0.513; with Mel-DCC-11-R (vemurafenib co-treatment 0 µM), 1.59; with Mel-DCC-11-R (vemurafenib co-treatment 8 µM), 1.58.

Take `O=C(Nc1c(Cl)cncc1Cl)c1ccc(OC(F)F)c(OCC2CC2)c1` [Roflumilast]: the cell viability is 1.34 in the test with Mel-DCC-11, 0.841 in the test on NHEM-hTERT, 1.15 in the test on Mel-DCC-11-R (vemurafenib co-treatment 0 µM) and 1.31 in the test with Mel-DCC-11-R (vemurafenib co-treatment 8 µM).

In the case of `CCCCCCNC(=O)n1cc(F)c(=O)[nH]c1=O` [Carmofur], the cell viability in the test with Mel-DCC-11 was 1.58; in the test with NHEM-hTERT, 1.17.

Consider `[Cl][Pt+2][Cl]` [Cisplatin], for which the cell viability in the test on Mel-DCC-11 was 1.12; in the test on NHEM-hTERT, 1.04; in the test on Mel-DCC-11-R (vemurafenib co-treatment 0 µM), 1.08; in the test on Mel-DCC-11-R (vemurafenib co-treatment 8 µM) it was 1.28.

`COc1cc2ncnc(Nc3ccc(F)c(Cl)c3)c2cc1OCCCN1CCOCC1` [Gefitinib]: the cell viability with Mel-DCC-11 was 1.08; in the test with NHEM-hTERT, 0.905; in the test on Mel-DCC-11-R (vemurafenib co-treatment 0 µM) it was 0.893; in the test on Mel-DCC-11-R (vemurafenib co-treatment 8 µM), 0.629 (active).

Regarding `CO[C@H]1C[C@@H]2CC[C@@H](C)[C@@](O)(O2)C(=O)C(=O)N2CCCC[C@H]2C(=O)O[C@H]([C@H](C)C[C@@H]2CC[C@@H](OC(=O)C(C)(CO)CO)[C@H](OC)C2)CC(=O)[C@H](C)/C=C(\C)[C@@H](O)[C@@H](OC)C(=O)[C@H](C)C[C@H](C)/C=C/C=C/C=C/1C` [Temsirolimus], the cell viability in the test on Mel-DCC-11 was 1.38; in the test with NHEM-hTERT it was 0.758; in the test with Mel-DCC-11-R (vemurafenib co-treatment 0 µM), 1.53; with Mel-DCC-11-R (vemurafenib co-treatment 8 µM) it was 0.786 (active).
